Compound activity as filed in PubChem BioAssay.
Shown is part of a subset that was picked to be rich in hits.
Methyltransferases – Primary Screen for Target Class Profiling of Small Molecule Inhibitors of Methyltransferases; 25,000 compounds, 3.9% hits; purified enzyme, MTase-Glo SAH luminescence; active compounds read low; calls only at 40 µM; call rule not given here
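Each enzyme was reacted with SAM and its substrate, with compounds tested once at 40 uM; SAH formed was read by MTase-Glo luminescence.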
Large screens that a line does not name were inactive.

CC[C@H]1CN2CC[C@H]1C[C@H]2[C@H](O)c1ccnc2ccc(OC)cc12	none
CCCN(CCC)[C@@H]1CCc2ccc3[nH]c(C#N)cc3c2C1	Methyltransferases active
CCOC(=O)Cc1ccc(NC(=O)N2Cc3ccccc3-n3cccc3C2c2ccc(F)cc2)cc1 (centres undefined)	none
C=C(C)[C@H]1O[C@H]2CC[C@@]3(C)[C@@](O)(CC[C@H]4[C@@H]5OC(C)(C)[C@H]6C[C@@H]7C(=C)Cc8c(Cl)cc9[nH]c(c5c9c8[C@@]76O)[C@@]43C)[C@]23O[C@@H]3[C@H]1O	none
CC(=O)OC[C@]12C[C@H](OC(=O)CC(C)C)C(C)=C[C@H]1O[C@@H]1[C@H](O)[C@@H](OC(C)=O)[C@@]2(C)[C@@]12CO2	none
Cn1nc(-c2ccc3ccccc3c2)cc1[C@H]1CN2CC[C@H]1C[C@@H]2CNC(=O)c1ccco1	none
O=C(Cc1ccc(Cl)cc1)N1CCN(C2CCN(Cc3ccccn3)C2=O)CC1 (centres undefined)	none
OC[C@H]1C[C@@H](NC2CCC2)[C@H](O)[C@@H]1O	none
Cc1cccc(NC(=O)N2Cc3ccccc3-n3cccc3C2c2ccc(N(C)C)cc2)c1 (centres undefined)	none
Oc1ccc2c(c1)C13CCCC[C@H]1[C@@H](C2)N(CC1CCC1)CC3	Methyltransferases active
C/C(=C\c1csc(C)n1)[C@@H]1C[C@@H]2O[C@@H]2CCC[C@H](C)[C@H](O)[C@@H](C)C(=O)C(C)(C)[C@@H](O)CC(=O)O1	none
Cc1ccc(C2c3cccn3-c3ccccc3CN2C(=O)NCc2ccccc2)cc1 (centres undefined)	none
CCOc1ccc(C2c3cccn3-c3ccccc3CN2C(=O)Nc2cccc(C(=O)OC)c2)cc1 (centres undefined)	none
CCOc1ccc(C2c3cccn3-c3ccccc3CN2C(=O)Nc2ccc(OC)cc2)cc1 (centres undefined)	none
CCCN1CCc2cccc3c2[C@H]1Cc1ccc(O)c(O)c1-3	Methyltransferases active
CC(C)c1ccc(C2c3cccn3-c3ccccc3CN2C(=O)Nc2ccc(F)cc2)cc1 (centres undefined)	none
CCOc1ccc(C2c3cccn3-c3ccccc3CN2C(=O)NCCc2ccccc2)cc1 (centres undefined)	none
CN1C(=O)CN=C(c2ccccc2Cl)c2cc(Cl)ccc21	none
CSc1ccc(C2c3cccn3-c3ccccc3CN2C(=O)Nc2ccc(C)c(C)c2)cc1 (centres undefined)	none
CC(=O)N(C)c1cccc(-c2ccnc3c(C(=O)c4cccs4)cnn23)c1	none
CN1C(=O)[C@H]2CN(Cc3ccsc3)C[C@H]2C1=O	none
O=C(N1CCOCC1)N1CCN(c2ccc(Cl)cc2)CC1	none
CC12CCC3C(CCC4(O)CC(O)CCC34C=O)C1(O)CCC2C1=CC(=O)OC1 (centres undefined)	none
CC(=O)C1=C(O)[C@@H]2[C@H]3c4c[nH]c5cccc(c45)C[C@H]3C(C)(C)N2C1=O	Methyltransferases active
CN(N=O)c1cc(O)ccc1O	Methyltransferases active
Cc1ccc(C2c3cccn3-c3ccccc3CN2C(=O)Nc2ccccc2F)cc1 (centres undefined)	none
CCOc1ccc(C2c3cccn3-c3ccccc3CN2C(=O)NCc2ccc(F)cc2)cc1 (centres undefined)	none
COC(=O)C1(C)CCC(O)C2(C)c3cc(O)c(C(C)C)cc3C(O)C(OC(C)=O)C12 (centres undefined)	none
CC(=O)OC[C@]12C[C@H](OC(C)=O)C(C)=C[C@H]1O[C@@H]1[C@H](O)[C@@H](O)[C@@]2(C)[C@]12CO2	none
CCOc1ccc(NC(=O)N2Cc3c(C)cc(C)nc3-n3cccc3C2c2ccc(F)cc2)cc1 (centres undefined)	none
c1ccc2cc(CC3=NCCN3)ccc2c1	none
CN(C(=O)C(c1ccccc1)c1ccccc1)[C@H](CN1CC[C@H](O)C1)c1ccccc1	none
O=C1Nc2ccc3ncsc3c2/C1=C/c1cnc[nH]1	Methyltransferases active
Cc1cccc(NC(=O)N2Cc3ccccc3-n3cccc3C2c2ccc(Cl)cc2)c1C (centres undefined)	none
O=C(NCc1ccc(F)cc1)[C@H]1CN2CC[C@H]1C[C@@H]2Cn1cc(-c2ccccc2)nn1	none
O=S1(=O)N(CCN2CC=C(c3c[nH]c4cc(F)ccc34)CC2)c2cccc3c2N1CCC3	Methyltransferases active
COc1ccc(OC)c(NC(=O)N2Cc3ccccc3-n3cccc3C2c2ccccc2Cl)c1 (centres undefined)	none
CC1CCCC(O)CCC/C=C/c2cc(O)cc(O)c2C(=O)O1 (centres undefined)	none
CC[C@@H](CO)NC(=O)[C@@H]1C=C2c3cccc4[nH]cc(c34)C[C@H]2N(C)C1	Methyltransferases active
O=C(Nc1ccccc1)N1Cc2ccccc2-n2cccc2C1c1ccc(F)cc1 (centres undefined)	none
CCOCCCNC(=O)N1Cc2ccccc2-n2cccc2C1c1cccs1 (centres undefined)	none
Cn1nc(-c2cccs2)cc1[C@H]1CN2CC[C@H]1C[C@@H]2CNC(=O)C1CCCCC1	none
